Rows were chosen to be rich in hits. Some 19% of all compounds tested hit in one or more screens of this group.
DT40 TDP1 no CPT: qHTS for Inhibitors of human tyrosyl-DNA phosphodiesterase 1 (TDP1): qHTS in cells in absence of CPT; DT40 Tdp1-/- hTDP1 cells, no CPT, ATP luminescence, 48 h; AID 686978, 2013; Potency, µM (highest dose often 46.2 µM), inactives show at the highest dose activity change, negative = growth inhibition, usual class: inhibitors; 420,000 tested, 15% active; also: potency is read from the fitted curve at half-maximal effect; nearly all actives have a fitted effect of over 55% in size
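Chicken DT40 Tdp1-/- cells stably complemented with human TDP1 were seeded at 400 cells/well with DMSO in place of 20 nM camptothecin. After compound pinning, cells grew at least 48 hr at 37 °C; viability read by CellTiter-Glo luminescence.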
HT1080 IDH1KD tx: toxicity to HT-1080 IDH1 knockdown cells (counter line). Potency, µM (highest dose often 46.1 µM), for inactives: top-dose activity, negative = toxicity, usual class: cytotoxic. 360,000 tested, 2% active. HT-1080 IDH1 knockdown viability, ATP luminescence, 48 h;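 also: potency is read from the fitted curve at half-maximal effect; 0% = DMSO wells and -100% = cell-free medium wells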
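% activity derives from luminescence (CellTiter-Glo), normalised to DMSO and no-cell wells. HT-1080-IDH1KD cells, 750/well, had 48 h compound exposure at 37 °C.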
HT1080NT lethal: kills 2HG-producing HT-1080-NT fibrosarcoma cells; Potency, µM (top dose mostly 46.1 µM), for the others: top-dose activity, negative = less viability, usual class: cytotoxic; 360,000 tested, 1.6% active; HT-1080-NT fibrosarcoma viability, CellTiter-Glo ATP luminescence, 48 h;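 also: NT is the 2HG producing partner of a matched IDH1 knockdown line; potency is read from the fitted curve at half-maximal effect; 0% = DMSO-treated cells and -100% = media-only wells without cells; nearly all actives have a fitted effect of over 55% in size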
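Read-out is CellTiter-Glo luminescence after 10 minutes at room temperature, following 48 hours' compound treatment of HT-1080-NT cells (750 cells/well, RPMI, 5% FBS, 37 degrees C).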
TDP1 cell CPT: growth inhibition of DT40 Tdp1-/-;hTDP1 cells with camptothecin (screen for TDP1 inhibitors); chicken DT40 Tdp1-/-;hTDP1 cells + 20 nM CPT, ATP luminescence, 48 h; Potency, µM (series often up to 46.2 µM), for the others: top-dose activity change, negative = growth inhibition, actives largely listed as inhibitors; 420,000 tested, 12% active; also: potency is read from the fitted curve at half-maximal effect; nearly all actives have a fitted effect of over 55% in size
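Chicken DT40 Tdp1-/- cells complemented with human TDP1, 400 cells/well, exposed to compounds plus 20 nM camptothecin for at least 48 h at 37 C; viability read as ATP content by CellTiter-Glo luminescence.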
IL1B secr inh: inhibitors of inflammasome signaling (IL-1 beta secretion); THP-1 LPS/ATP IL-1B secretion, AlphaLISA, 16 h; hits give low values; activity change, % at 57.5 µM; 360,000 tested, 4.7% active; AID 743279; in the data active = activity change below about -50%; inconclusive = mostly about -30% to -49%
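THP-1 cells pretreated 1 hr with compounds (up to 57.5 uM final), then stimulated with LPS (250 ng/mL final) plus ATP (1.25 mM final); secreted IL-1B measured by AlphaLISA after 16 hr, decreased signal indicating inhibition.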
* = called active by the depositor; ? = inconclusive; · = no result shown. Unless noted, calls follow the shape of the dose curve; as a rule, active = well fitted curve in the direction sought with a large enough effect; inconclusive = small, poorly fitted or top-dose-only effect, or another doubt; inactive = no such curve, though single readings can be large; an effect the other way counts as inactive or inconclusive. Unless noted, % is scaled to controls: 0 for no effect and ±100 for the full control effect.

SMILES	DT40 TDP1 no CPT	HT1080 IDH1KD tx	HT1080NT lethal	TDP1 cell CPT	IL1B secr inh
COc1ccc(C(O)(CCN2CCCCC2)C2CCCCC2)cc1 (configuration not stated)	20.6µM*	-8.5%	-18.7%	?	-17.9
COc1ccc(NC(=O)CSc2nnc(N)s2)cc1	-4.5%	1.2%	2.3%	-5.7%	25.1
CC(C1CC1)N(Cc1ccccc1)C(=S)Nc1cccc(C(F)(F)F)c1 (configuration not stated)	?	-2.0%	-3.4%	?	-3.9
COC(=O)c1ccccc1NC(=O)CNCCc1ccc(OC)c(OC)c1	-22.9%	7.6%	17.7%	-21.1%	2.2
CCOC(=O)C1(C(=O)OCC)NC(=O)CC1CC(C)C (configuration not stated)	7.0%	27.7%	10.5%	0.5%	-8.9
COc1cc(/C=C2\SC(=S)N(CCC(=O)NC3CCCC3)C2=O)cc(OC)c1OC	?	4.4%	0.7%	?	?
O=C(Nc1cccc(S(=O)(=O)N2CCCCC2)c1)c1c2c(nc3ccccc13)CCN(Cc1ccccc1)C2	18.4µM*	-21.3%	-20.1%	20.6µM*	-1.0
CC(Sc1nc(N)c2c3c(sc2n1)CSC(C)(C)C3)C(=O)Nc1ccccc1 (configuration not stated)	13µM*	-14.8%	-17.4%	18.4µM*	?
Cc1ccc(S(=O)(=O)N2CCC3(CC2)OCCO3)cc1	15.6%	1.2%	9.2%	-5.4%	7.1
CC(C)CN(CC(C)C)c1ccc(/C=C/c2nc3ccccc3s2)cc1	3.55µM*	·	·	5.01µM*	·
Cc1cnn(CCC(=O)NNC(=S)Nc2cccc(Cl)c2)c1	1.6%	0.708µM*	0.794µM*	-20.7%	9.8
COc1cc(CNc2ccc(N3CCCC3)cc2)ccc1OCc1ccccc1	2.06µM*	-23.8%	?	1.64µM*	-19.7
Cc1ccc(N2CC(C(=O)Nc3cccc(S(=O)(=O)N4CCOCC4)c3)CC2=O)cc1 (configuration not stated)	-21.7%	2.2%	2.0%	-14.4%	-2.4
CCOC(=O)Cn1nnnc1CN(Cc1ccccc1)Cc1cc2cc(CC)ccc2[nH]c1=O	?	-12.8%	0.7%	20.6µM*	-91.4*
COc1ccccc1CN(C)CC(=O)Nc1cccc2ccccc12	25.9µM*	-23.5%	-15.2%	25.9µM*	-59.6*
COc1ccc(CNCc2ccncc2)cc1OC	0.8%	19.9%	16.3%	-8.6%	15.3
CN(C)c1cc[n+](CC(=O)c2ccc(OC(F)F)cc2)cc1	8.2µM*	-1.5%	?	18.4µM*	35.5
CC(C(=O)Nc1ccc([N+](=O)[O-])cc1)N1CCN(C/C=C/c2ccccc2)CC1 (configuration not stated)	?	-13.5%	-4.9%	?	-77.2*
O=c1[nH]cc(C(F)(F)F)cc1NS(=O)(=O)c1ccccc1[N+](=O)[O-]	-19.2%	3.4%	6.6%	0.2%	14.8
Fc1ccc2nc(C3CCCCN3Cc3nc(CC4CC4)no3)[nH]c2c1 (configuration not stated)	?	-2.1%	-15.2%	-4.7%	-64.9*
COC(=O)c1c(NC2=NS(=O)(=O)c3ccccc32)sc2c1CCC(C(C)(C)C)C2 (configuration not stated)	14.6µM*	16.4%	5.1%	18.4µM*	20.4
O=C(NCCO)c1ccc(CSc2nc3ccccc3[nH]2)cc1	?	-2.3%	3.1%	-24.9%	22.5
O=C(Nc1ccccc1N1CCN(c2ccccc2)CC1)c1ccccc1F	3.66µM*	-1.0%	5.5%	?	36.6
Cc1[nH]c2ccccc2c1CCN(Cc1cccs1)C(=S)Nc1ccccc1	?	-5.3%	2.0%	?	-19.7
N=C1C(c2nc3ccccc3s2)=C(O)CN1c1ccccc1	?	-24.2%	-22.5%	5.5%	-2.1
CC(=O)Nc1ccc(S(=O)(=O)NCc2ccccn2)cc1	-8.5%	2.3%	-6.3%	-0.5%	13.3
CCOC(=O)CCc1c(C)nc2cc(-c3ccc(Cl)cc3)[nH]n2c1=O	-14.3%	8.3%	11.4%	-28.7%	-12.7

Assay outcomes from PubChem.
